Experimental data: PubChem BioAssay AID1159580 (chemical genetic matrix, 2015)
About 2,000 (36%) of roughly 5,500 compounds were called active. About 18% were inconclusive and are not listed. No stated cut-off is given here; in the data, active means normalized growth mostly below about 0.91 (no sharp cut-off); inconclusive means no clear call, values can overlap the other calls; inactive means mostly above about 0.92. Some of the results follow.

Test: chemical genetic growth profiling, strain panel (AID 1159580);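 further: tested at 20 µM; growth read once vehicle control cultures reached saturation at 30 °C; 1 = growth at the plate median or of vehicle wells; lower values mean less growth of the strain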
Conditions: S. cerevisiae deletion strains, growth OD

Measured: normalized growth

CC(=O)C1COc2ccc(C)cc2C1=O (configuration not stated)
active: locus YBR229C, strain ROT2, hits give low values 0.898 | locus YDL101C, strain DUN1, hits give low values 0.838 | locus YHR030C, strain SLT2, hits give low values 0.291 | locus YJL187C, strain SWE1, hits give low values 0.888 | locus YKL190W, strain CNB1, hits give low values 0.832 | locus YLR039C, strain RIC1, hits give low values 0.173 | locus YLR058C, strain SHM2 (second series), hits give low values 0.923 | locus YLR085C, strain ARP6, hits give low values 0.44 | locus YLR262C, strain YPT6, hits give low values 0.176 | locus YML094W, strain GIM5, hits give low values 0.848 | locus YMR219W, strain ESC1, hits give low values 0.928 | locus YPR135W, strain CTF4, hits give low values 0.58
inactive: locus YAL013W, strain DEP1, hits give low values 0.972 | locus YCL061C, strain MRC1, hits give low values 0.916 | locus YDR150W, strain NUM1, hits give low values 0.984 | locus YEL061C, strain CIN8, hits give low values 0.924 | locus YGR078C, strain PAC10, hits give low values 0.952 | locus YHR087W, strain rtc3, hits give low values 0.916 | locus YJR043C, strain POL32, hits give low values 0.931 | locus YJR075W, strain HOC1, hits give low values 0.903 | locus YMR263W, strain SAP30, hits give low values 0.96 | locus YNL153C, strain GIM3, hits give low values 0.954 | locus YNL298W, strain CLA4 (second series), hits give low values 0.855 | locus YNL322C, strain KRE1, hits give low values 0.979 | locus YNR030W, strain Alg12, hits give low values 0.901 | locus YPL055C, strain LGE1, hits give low values 0.93 | locus YPL241C, strain CIN2, hits give low values 0.914
